# Screens deposited in PubChem BioAssay by National Center for Advancing Translational Sciences (NCATS).
# JMJD2A Tudor: blocks the human JMJD2A Tudor domain; O75164; AlphaScreen JMJD2A-Tudor / H3K4me3 peptide binding; Potency, µM (top dose mostly 114 µM), for the others: top-dose activity change, negative = inhibition, most hits filed as inhibitors; 4.4% of 390,000 active; AID 504339; also: % is scaled to controls: 0 for no effect and ±100 for the full control effect; nearly all actives have a fitted effect of over 50% in size
# BAZ2B block: BAZ2B (human) inhibition | AID 504333 | AlphaScreen BAZ2B-H3K14Ac peptide displacement | Q9UIF8 | Potency, µM (titrated, usually from 114 µM), without a hit: top-dose activity change, negative = inhibition, hits mostly inhibitors | 4.4% of 360,000 active; also: % is scaled to controls: 0 for no effect and ±100 for the full control effect; nearly all actives have a fitted effect of over 60% in size
#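 Protein-peptide AlphaScreen: BAZ2B 50 nM, b-H3K14Ac 50 nM, 1x PBS pH 7.4 + 0.01% Tween-20. Preincubation 30 min RT; cpd 30 min RT (top 110 uM); beads 20 min RT, light-protected.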
# HP1b binding inh: HP1-beta chromodomain-methylated histone interaction inhibition | AID 540317 | Potency, µM (highest dose often 114 µM), for inactives: at the top dose activity change, negative = inhibition, most hits filed as inhibitors | AlphaScreen HP1-beta / biotin-H3K9me3 peptide binding | 0.56% of 390,000 active; also: nearly all actives have a fitted effect of over 70% in size
# Target sequence (P83916 whole entry, looked up): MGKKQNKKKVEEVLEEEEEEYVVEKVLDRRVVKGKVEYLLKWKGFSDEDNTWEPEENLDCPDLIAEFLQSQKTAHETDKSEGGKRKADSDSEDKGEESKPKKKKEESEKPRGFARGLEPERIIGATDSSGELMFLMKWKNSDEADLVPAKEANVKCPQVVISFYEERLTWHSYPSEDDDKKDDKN
#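 HP1-beta protein (50 nM final) preincubated 30 min at room temperature with biotinylated H3(1-18)K9me3 peptide (50 nM) in PBS pH 7.4, 0.01% Tween-20, then compound added for 30 min. AlphaScreen streptavidin donor/nickel chelate acceptor beads (10 ug/mL final), 30 min dark, luminescence read.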
# L3MBTL1 inh: inhibitors of human L3MBTL1; AlphaScreen L3MBTL1–H3K9me1 peptide binding; Q9Y468; Potency, µM (doses to about 57.1 µM), inactives show at the highest dose activity, negative = inhibition, hits mostly inhibitors; AID 485360; 0.66% of 230,000 active; also: % is scaled to controls: 0 for no effect and ±100 for the full control effect; nearly all actives have a fitted effect of over 60% in size
#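 L3MBTL1 50 nM + b-AHA-H3(1-15)K9me1 75 nM, 30 min RT; compound added, 30 min RT; streptavidin donor/Ni-chelate acceptor beads 10 ug/mL each final, 30 min RT dark; AlphaScreen read.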
# G9a block: inhibitors of human histone lysine methyltransferase G9a; Q96KQ7; G9a H3K9 monomethylation, AlphaScreen, 2 h; Potency, µM (series often up to 102 µM), without a hit: at the highest dose activity, negative = inhibition, most hits filed as inhibitors; 8.8% of 350,000 active; also: % is scaled to controls: 0 for no effect and ±100 for the full control effect; nearly all actives have a fitted effect of over 75% in size
# Target sequence (Q96KQ7 913-1193 limits assumed): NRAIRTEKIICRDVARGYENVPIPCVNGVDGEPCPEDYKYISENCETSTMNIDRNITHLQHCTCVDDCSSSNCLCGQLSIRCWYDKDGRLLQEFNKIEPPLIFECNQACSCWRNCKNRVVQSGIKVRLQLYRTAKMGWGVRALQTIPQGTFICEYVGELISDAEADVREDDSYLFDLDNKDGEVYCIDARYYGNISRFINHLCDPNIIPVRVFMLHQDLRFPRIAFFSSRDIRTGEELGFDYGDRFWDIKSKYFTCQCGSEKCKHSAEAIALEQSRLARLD
#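 G9a (20 nM) was preincubated 15 min with compound, then reacted 2 h at room temperature with 500 nM biotin-H3K9 peptide and 20 µM SAM. Monomethyl-H3K9 detected by AlphaScreen using anti-H3K9me1 antibody.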
# Sfp inh: Sfp phosphopantetheinyl transferase inhibition | Biochemical Sfp PPTase activity, qHTS | 3.5% of 310,000 active | Potency, µM, inactives show largest response in the series, negative = inhibition, hits mostly inhibitors | Q9F4F7;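 also: the enzyme is Sfp with the accession as filed and its product quenches rhodamine fluorescence; 0% = enzyme reaction without inhibitor and -100% = no enzyme wells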
#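 Fluorescence-quenching assay with 15 nM Sfp, 5 uM rhodamine-CoA and 12.5 uM BHQ-2-labelled ybbR peptide in pH 7.6 Hepes/MgCl2 buffer. Enzyme was pre-incubated with compound for 15 min at room temperature. Rate was taken from the 30-min fluorescence change (525/598 nm).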
# Active calls of the source: *; ? = inconclusive; · = no result given; ! = not active in a repeat; [ ] = another dose, or the depositor's remark. Sampled rows, rich in hits. Any-hit rate of the full collection: about 12%. Calls follow the shape of the dose curve; as a rule, active = well fitted curve in the direction sought with a large enough effect; inconclusive = small, poorly fitted or top-dose-only effect, or another doubt; inactive = no such curve, though single readings can be large; an effect the other way counts as inactive or inconclusive. Potency is read from the fitted curve at half-maximal effect.
SMILES,JMJD2A Tudor,BAZ2B block,HP1b binding inh,L3MBTL1 inh,G9a block,Sfp inh
Cc1ccc2cccc(OC(=O)/C=C\c3ccccc3)c2n1,20µM*,-11%,21%,1%,10%,19%
O=c1c2cc3c(cc2n(Cc2ccc(Cl)cc2)c(=O)n1Cc1nc(-c2ccccc2)no1)OCO3,-18%,-24%,27%,·,-55%[59 µM],·
CN1CCN(C(=S)c2ccc(N(C)C)cc2)CC1,-18%,1%,?,-9%,?,-5%
CC(=O)c1ccc2c3c(ccc(O)c13)CC2,45µM*,35µM*,?,?,45µM*,-10%
COCCCNCCOCCOc1ccccc1-c1ccccc1,2.5µM*,50µM*,?,-13%,?,?
O=C1c2ccccc2C(=O)N1Cc1ccncc1,-13%,·,·,·,·,·
CN(Cc1cc(=O)n2ccsc2n1)C1CCCCC1,-3%,-31%,27%,-5%,50µM*,-5%
Cc1[nH]c2ccccc2c1/C=C/C(=O)c1ccncc1,-11%,0%,22%,37%,·,?
CCN1CCc2nc3sc(C(=O)c4ccccc4)c(N)c3cc2C1,?,-33%[57.1 µM],0%,·,11µM*,·
NC(=S)N/N=C/c1ccccc1O,89µM*,35µM*,39%,?,6%,16%
CC1=NC(=O)C(N=Nc2ccccc2)N1c1ccccc1 (configuration not stated),11µM*,8.9µM*,-32%,-25%,8.9µM*,-1%
Cc1cc(C)cc(OCC(=O)OCC(=O)c2cc(C)n(C3CC3)c2C)c1,-16%,-14%,1%,·,·,-14%
CNc1sc(C(=O)c2cccs2)c(N)c1-c1nc2ccccc2s1,50µM*,-6%,-16%,-28%,?,13µM*
COc1ccc(OC)c(CNC(=O)CCCn2nc(C)c3c(C)n(-c4ccc(C)cc4)nc3c2=O)c1,-16%,-18%,20%,·,-8%[59 µM],·
Cc1cc(C)nc(NC(=O)c2ccc(Br)cc2)n1,-10%,-10%,-9%,·,?,4%
CCOC(=O)c1c(N)sc(C(=O)N(CC)CC)c1C,-7%,6%,31%,3%,-7%,12%
C=CCn1c(C(C)NC(=O)c2ccccc2)n[nH]c1=S (configuration not stated),10µM*,-2%,18%,-1%,·,9%
COc1ccc(OCC2c3cc(OC)c(OC)cc3CCN2C(=O)c2ccc(F)cc2)cc1 (configuration not stated),?,?,6%,·,?,·
N#Cc1nc(-c2ccc(COc3ccc(Cl)cc3)o2)oc1N1CCCCC1,?,?,-8%,·,3.2µM*,·
CC(C)C(=O)NC(=S)Nc1ccccn1,?,6%,24%,3%,56µM*,-3%
CN1CCN(c2ncc3nc(CCc4ccccc4)c(=O)n(CCC#N)c3n2)CC1,·,·,·,·,-1%[12.7 µM],12%
N#Cc1nc(-c2ccccc2Cl)oc1N1CCCCC1,?,22µM*,?,-27%,35µM*,-6%
Cc1sc2ncnc(Sc3ccccc3C(=O)Nc3ccc(Br)cc3)c2c1C,?,27%,?,7%,8.9µM*,50µM*
COC(=O)CNc1ccc2c(c1)OCO2,?,-32%,-21%,-1%,8.9µM*,-19%
CC1CCN(S(=O)(=O)c2ccc3c(c2)c(=O)c(C(=O)NC(C)c2ccccc2)cn3C)CC1 (configuration not stated),-25%,·,6%,·,?,·
SMILES,JMJD2A Tudor,BAZ2B block,HP1b binding inh,L3MBTL1 inh,G9a block,Sfp inh
Cc1nc2ccccn2c1P(=O)(c1ccccc1)c1ccccc1,-24%,·,·,·,·,·
O=C(CCc1ccc(S(=O)(=O)N2CCOCC2)cc1)N/N=C/c1ccc(O)c(O)c1O,79µM*,?,?,14µM*,7.9µM*,22µM*
COc1cccc(NC(=O)Cn2c(=O)n(-c3ccccc3)c(=O)c3ccc(C(=O)NCc4ccc5c(c4)OCO5)cc32)c1,-27%,·,6%,·,5%[59 µM],·
CCc1ccc(-c2cn3c(n2)sc2cc(C(=O)NCCCc4ccccc4)ccc23)cc1,-26%,-5%,24%,·,-1%[59 µM],·
Cc1cc(NC(=O)CSc2nc3cc(C(=O)NCCCOC(C)C)ccc3c(=O)n2Cc2ccco2)no1,-11%,-10%,-1%,·,0%,56µM*
CCOc1ccc(-c2nnc(SCC(=O)Nc3ccc(C)cc3Cl)o2)cc1,-25%,-19%,58%,·,?,·
O=C(/C=C/c1ccccc1[N+](=O)[O-])Oc1ccccc1,·,?,·,·,71µM*,-6%
CCc1nnc2n1N=C(c1ccc([N+](=O)[O-])cc1)CS2,-5%,-5%,37%,12%,35µM*,-14%
CCCCOC(=O)Cn1nnc2sc(-c3ccccc3)cc2c1=O,-14%,-16%,46%,·,10%[59 µM],·
Cc1ccsc1/C=N/N1CCN(c2ccccc2)CC1,?,?,-17%,-26%,18%[2.33 µM],13%
COc1ccc(C)cc1-n1c(SCC(=O)Nc2cc(C)on2)nc2ccccc2c1=O,-21%,-26%,26%,-6%,3%,10%
COc1ccc(C(C)=O)cc1CN1CCCCC1,-3%,39%,26%,?,?,1%
NNC(=O)c1cc(O)c(O)c(O)c1,1.8µM*,18µM*,45µM*,0.56µM*,8.9µM*,32µM*
O=C(Nc1ccc(Oc2ccccc2)cc1)C1CCN(S(=O)(=O)c2ccccc2)CC1,-19%,-3%,13%,·,?,·
O=C(CCCC(=O)NN=Cc1ccc(Cl)cc1Cl)NN=Cc1ccc(Cl)cc1Cl,-14%,·,9%,·,·,·
CC(C)CCC(C(=O)NC(C)c1ccccc1)C(=O)NC(C)c1ccccc1 (configuration not stated),22µM*,?,-19%,·,-9%,15%
COc1ccc2cc1Oc1ccc(cc1)CC1c3c(cc(OC)c4c3Oc3cc5c(cc3O4)CCNC5C2)CCN1C (configuration not stated),11µM*,6.3µM*,?,·,?,?
COc1ccc(NC(=O)CCCN2C(=O)CCn3nc(-c4cn(C)c5ccccc45)cc32)cc1,-22%,-14%,10%[57 µM],·,-8%[59 µM],·
CCOC(=O)C(NCCCO)c1ccccc1 (configuration not stated),2.5µM*,-22%,?,2%,50µM*,-1%
CCC(C)(C)c1ccc(OCCCC[n+]2ccc(C)cc2)c(C(C)(C)CC)c1,-30%,-18%,41%,·,?,40µM*
CC(=O)c1cc(-c2ccc(F)cc2)n(CC(=O)NC2CCCCCC2)c1C,-5%,0%,27%,·,7%[59 µM],·
COc1cc(NC(=O)c2cc(C3CC3)nc3c2c(C)nn3-c2ccc(C)cc2)cc(OC)c1,0%,17%[57.1 µM],56%,·,6%[59 µM],·
